Results filed as inconclusive are left out. Entries that show only a call come without a potency. Active and inactive are the calls of the source. The call rests on the fitted dose curve; in most records, active means well fitted activation curve with a large enough effect; inconclusive means small, poorly fitted or top-dose-only effect; inactive means flat fitted curve, though single readings scatter.
Each compound was assayed against Pyruvate kinase PKM (Homo sapiens) (UniProt P14618) (assay: Confirmation Concentration-Response Assay for Activators of Human Muscle isoform 2 Pyruvate Kinase: for Probe SAR). Settings: purified PKM2, ATP generation, Kinase-Glo luminescence; series mostly up to 57.5 µM.
Pyruvate kinase PKM (Homo sapiens), sequence (P14618 whole entry, looked up, canonical isoform): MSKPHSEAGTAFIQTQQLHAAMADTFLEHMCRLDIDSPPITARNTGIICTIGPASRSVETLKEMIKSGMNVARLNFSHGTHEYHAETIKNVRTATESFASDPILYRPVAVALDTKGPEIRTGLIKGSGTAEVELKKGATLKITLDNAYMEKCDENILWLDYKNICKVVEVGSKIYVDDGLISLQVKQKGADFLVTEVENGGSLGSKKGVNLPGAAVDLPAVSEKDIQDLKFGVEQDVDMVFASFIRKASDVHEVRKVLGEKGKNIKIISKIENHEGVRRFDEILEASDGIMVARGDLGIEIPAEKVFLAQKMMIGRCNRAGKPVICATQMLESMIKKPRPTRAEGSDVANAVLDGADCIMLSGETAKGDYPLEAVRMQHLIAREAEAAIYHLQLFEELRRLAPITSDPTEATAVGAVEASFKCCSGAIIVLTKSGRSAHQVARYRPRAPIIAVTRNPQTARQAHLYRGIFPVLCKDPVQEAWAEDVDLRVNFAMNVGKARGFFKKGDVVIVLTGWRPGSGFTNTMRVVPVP
Method in brief: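 Purified hPK-M2 at 0.1 nM final converted ADP (0.1 mM) and PEP (0.5 mM) to ATP over 1 hour at room temperature in imidazole buffer, pH 7.2. ATP formed was measured by Kinase-Glo luminescence, normalized to no-enzyme and uninhibited controls.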
Further: nearly all actives have a fitted effect of over 60% in size.
Potency means the concentration at half of the fitted maximal effect.

Compound | Potency
O=C1c2ccccc2C(=O)N1c1nccs1 | inactive
Cc1ccc(Nc2c(-c3ccc(C)o3)nc3ccccn23)cc1 | inactive
Cc1cc2c(s1)c1cnn(Cc3c(Cl)ccc(C)c3F)c(=O)c1n2C | 1260 nM (active)
Cc1ccc(NS(=O)(=O)c2cc3c(cc2/C=C/c2ccccc2)NC(=O)CO3)cc1C | inactive
CN(C)c1cccc(S(=O)(=O)N2CCCN(S(=O)(=O)c3ccc4c(c3)OCCO4)CC2)c1 | 163 nM (active)
COc1cc(F)c(S(=O)(=O)N2CCCN(S(=O)(=O)c3ccc4c(c3)OCCO4)CC2)c(F)c1 | 58 nM (active)
Cc1ccc(NS(=O)(=O)c2ccc3ccccc3c2)cc1C | 41100 nM (active)
Cc1ccc(N2C(=O)c3ccccc3C2=O)c(C)c1 | inactive
O=S1(=O)N=C(Oc2cccc(Cl)c2)c2ccccc21 | inactive
Nc1cccc(S(=O)(=O)N2CCN(S(=O)(=O)c3ccc4c(c3)OCCO4)CC2)c1 | 91.9 nM (active)
O=S(=O)(Nc1ccc(O)c(NS(=O)(=O)c2ccccc2)c1)c1ccccc1 | inactive
Cc1ccc(-c2nc3ccccn3c2Nc2ccc(F)cc2)o1 | inactive
O=S1(=O)N=C(OCc2ccccc2)c2ccccc21 | inactive
O=C1CCc2cc(S(=O)(=O)Nc3cccc(Cl)c3)ccc2N1 | 410 nM (active)
Cc1ccc(-c2nc3cnccn3c2Nc2ccc(C(C)C)cc2)o1 | inactive
Cc1ccc(NS(=O)(=O)c2cc3c(cc2C)NC(=O)CO3)cc1C | 580 nM (active)
Cc1ccc(NS(=O)(=O)c2cc3c(cc2Cl)NC(=O)CO3)cc1C | 410 nM (active)
O=C1c2ccccc2C(=O)N1c1cccnc1 | inactive
CC(=O)Nc1ccc(S(=O)(=O)N2CCCN(S(=O)(=O)c3ccc4c(c3)OCCO4)CC2)cc1 | 4110 nM (active)

Reference: PubChem BioAssay AID2533 (National Center for Advancing Translational Sciences (NCATS), 2010)
